High-throughput results from PubChem.
Shown are actives, neighbours in structure and some others; about 3.1% of the full set was active somewhere.
Tau fibril FP: tau fibrillization inhibition (FP) | P10636 | K18 P301L tau heparin fibrillization, Alexa594 FP, 6 h | Potency, µM (doses to about 57.7 µM), inactives show top-dose activity, negative = inhibition, most hits filed as inhibitors | 280,000 compounds, 0.39% hits | AID 1468; further: nearly all actives have a fitted effect of over 55% in size
Target sequence (P10636 561-689 P618L limits assumed): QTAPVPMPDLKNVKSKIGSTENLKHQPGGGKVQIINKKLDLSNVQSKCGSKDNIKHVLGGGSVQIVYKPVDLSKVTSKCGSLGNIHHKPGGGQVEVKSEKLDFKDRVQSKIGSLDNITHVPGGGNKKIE
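Heparin (20 uM) drove fibril formation of recombinant tau K18 P301L, 15 uM unlabeled with 0.24 uM Alexa 594 label, for 6 hr at 37 C in 100 mM sodium acetate pH 7. Fluorescence polarization (555/632 nm) read 1 hr after 30 uM ThT.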
TRb-SRC2 inh: disrupts binding of human TR beta to SRC2; P10828; TRbeta-SRC2 peptide binding, fluorescence polarization; receptor liganded with 1 µM T3; Potency, µM (highest dose often 106 µM), for inactives: at the highest dose activity change, negative = inhibition, usual class: inhibitors; 280,000 compounds, 0.065% hits; AID 1469;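 further: plate controls were bound peptide for no effect and peptide without receptor for full effect; nearly all actives have a fitted effect of over 50% in size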
Target sequence (P10828 whole entry, looked up): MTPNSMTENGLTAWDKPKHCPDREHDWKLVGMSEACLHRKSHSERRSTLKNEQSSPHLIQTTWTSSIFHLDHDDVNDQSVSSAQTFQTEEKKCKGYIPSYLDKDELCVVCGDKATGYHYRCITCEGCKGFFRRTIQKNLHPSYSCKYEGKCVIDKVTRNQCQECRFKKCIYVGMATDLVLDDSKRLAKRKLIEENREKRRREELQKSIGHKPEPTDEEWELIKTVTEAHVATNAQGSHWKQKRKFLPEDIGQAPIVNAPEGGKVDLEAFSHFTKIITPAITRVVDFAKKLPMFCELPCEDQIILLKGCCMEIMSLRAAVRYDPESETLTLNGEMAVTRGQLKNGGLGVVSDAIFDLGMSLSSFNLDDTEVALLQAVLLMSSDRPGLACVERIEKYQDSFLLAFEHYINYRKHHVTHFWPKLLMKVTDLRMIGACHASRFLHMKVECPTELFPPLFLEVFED
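A fluorescence polarization screen tested compounds at multiple concentrations against complex formation between 0.6 uM TRb ligand-binding domain and 20 nM Texas Red SRC2 peptide, with 1 uM T3 present; readout after 5 hr.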
Tau ThT inhib: tau fibrillization inhibition (ThT binding). P10636. recombinant tau K18 P301L, heparin-induced fibrillization, ThT fluorescence. Potency, µM (doses to about 57.4 µM), for the others: top-dose activity, negative = inhibition, actives largely listed as inhibitors. 270,000 compounds, 2.1% hits. AID 1460; further: nearly all actives have a fitted effect of over 55% in size
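Heparin-induced (20 uM) aggregation of recombinant human K18 P301L tau, 15 uM unlabeled with 0.24 uM labeled, pH 7 acetate buffer, 6 hr at 37 C with compound. Fibrils quantified by 30 uM ThT fluorescence after 1 hr ambient incubation.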
TexasRed fluor: alters Texas Red total fluorescence, flagging assay interference; TRb/SRC2 Texas Red total fluorescence interference; AID 1479; 280,000 compounds, 0.29% hits; Potency, µM (highest dose often 106 µM), without a hit: top-dose fluorescence change, negative = quenching; active means well fitted curve in either direction with a large enough effect; inconclusive means small, poorly fitted or top-dose-only effect
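Human TRb ligand-binding domain at 0.6 uM with 20 nM Texas Red SRC2 peptide in Tris buffer containing 1 uM T3 and 5% DMSO, incubated with compound 5 h at ambient temperature. Total fluorescence (555/632 nm) calculated as parallel + 2 × perpendicular.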
Tau fluor cs: counter-screen for tau fibril formation inhibitors | tau K18 P301L Alexa594 fluorescence, heparin fibrillization | Potency, µM (series often up to 57.7 µM), inactives show top-dose activity change, negative = decrease | 280,000 compounds, 0.93% hits | AID 1463; further: nearly all actives have a fitted effect of over 55% in size
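Human tau K18 P301L (15 uM unlabeled, 0.24 uM Alexa 594-labeled) in 100 mM sodium acetate pH 7 with 20 uM heparin, 6 hr at 37 C. ThT 30 uM added, 1 hr ambient; Alexa 594 FP and total fluorescence read at 555/632 nm.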
* marks the source's active call; other numbers are inactive results; ? = inconclusive; ! = not active in a repeat; [ ] = remark or other dose. Unless noted, the call rests on the fitted dose curve; in most records, active means well fitted curve in the direction sought with a large enough effect; inconclusive means small, poorly fitted or top-dose-only effect, or another doubt; inactive means no such curve, though single readings can be large; an effect the other way counts as inactive or inconclusive. Unless noted, on the % scale 0 is the no-effect control and ±100 the full control effect; potency means the concentration at half of the fitted maximal effect.

SMILES | Tau fibril FP | TRb-SRC2 inh | Tau ThT inhib | TexasRed fluor | Tau fluor cs
COc1ccccc1NC(=O)c1ccc(N)cc1 | 2% | 10% | -12% | 2% | 2%
Cc1cccc(-c2nc(Nc3ccc(N4CCOCC4)cc3)c3ccccc3n2)c1 | ? | 1% | ? | -10% | 11µM*[quencher]
CCC(C(=O)O)N1C(=O)/C(=C/C(C)=C/c2ccccc2)SC1=S (configuration not stated) | -12% | -5% | 18µM* | -2% | -22%
Cc1ccc(C(=O)N/N=C/c2ccc(-c3ccccc3[N+](=O)[O-])o2)cn1 | 6% | ? | 7% | 32µM*[quencher] | 4%
CCCS(=O)(=O)N1CC(=O)N(c2cc(C)ccc2C)C(C)(C(=O)NC2CCCCCC2)C1 (configuration not stated) | -3% | -10% | -1% | 25µM*[quencher] | -2%
CCOC(=O)c1c(C)oc2c1c(C=NCCO)c(O)c1ccccc12 | -5% | 7% | 13µM* | 0% | ?
O=C1/C(=C/c2cccnc2)SC(=S)N1CC1CCCO1 (configuration not stated) | -4% | 2% | -17% | -2% | -8%
O=C(CN1CCN(C(=O)C2COc3ccccc3O2)CC1)Nc1ccc(F)cc1 (configuration not stated) | 2% | -1% | 0% | -2% | 1%
CCOC(=O)c1ccc(Nc2ncnc3nc[nH]c23)cc1 | -2% | -7% | -5% | 0% | -8%
CCOc1cc(CNc2ccc(O)cc2)cc(Cl)c1OCc1ccccc1 | -8% | ? | ? | ? | 16µM*[quencher]
CN(C)c1ccc(/C=C2/C=C(c3ccc4c(c3)CCCC4)OC2=O)cc1 | ? | 0% | 3.2µM* | -1% | ?
COc1ccc(-c2cc(-c3ccccc3O)[nH]n2)cc1 | 8% | -7% | -18% | -6% | -5%
O=C(NCCCN1CCCCC1)c1ccc2c(c1)sc1nc(-c3ccc(F)cc3)cn12 | 8% | -15% | ? | 0.0009µM*[quencher] | -22%
O=C(O)c1ccc(Cl)c(S(=O)(=O)Nc2ccc3[nH]c(=O)[nH]c3c2)c1 | ? | -10% | 14µM* | -11% | ?
CCNC(=S)N1CCN(c2ccc([N+](=O)[O-])cc2)CC1 | 2% | 4% | 5.6µM* | 0% | -5%
COc1ccc(NCC(=O)Nc2ccc(C#N)cc2)cc1Cl | ? | -13% | ? | -1% | 14µM*[quencher]
CN(/N=C/c1ccc([N+](=O)[O-])o1)c1ccccc1 | -11% | -2% | 7.1µM* | -6% | ?
COc1cc(O)c(NC(C)=O)c2nonc12 | ? | -29% | 7.9µM* | -2% | -15%
Cc1ccc(-c2csc(-c3c[nH]c4ccccc34)n2)c(C)c1 | ? | 8% | 14µM* | -2% | 10µM*[quencher]
CCOc1ccc(CNS(=O)(=O)c2ccc(-c3coc(C)n3)cc2)cc1 | -6% | -11% | -3% | 0.0071µM*[quencher] | -6%
CC(=O)N1c2ccc(S(=O)(=O)Nc3ccc(C)c(Cl)c3)cc2CC1C (configuration not stated) | -4% | -15% | -6% | 16µM*[quencher] | -23%
NC(=O)C(=CNc1nc(-c2ccc(Cl)c(Cl)c2)cs1)C(N)=O | -9% | -3% | 16µM* | -9% | 16µM*[quencher]
Cc1cc(C)n2nc(CC#N)c(C#N)c2n1 | 3% | -2% | -3% | -1% | 6%
CCOc1ccc(CCNC(=O)C2CCN(C(=O)c3cc4sccc4n3CC)CC2)cc1OCC | 5% | 1% | ? | 1% | -10%
O=C(COc1ccccc1C(=O)N/N=C\c1ccc(O)c(O)c1)N/N=C/c1ccc(O)c(O)c1 | 10% | 7% | 13µM* | -21% | ?
SMILES | Tau fibril FP | TRb-SRC2 inh | Tau ThT inhib | TexasRed fluor | Tau fluor cs
O=C1CSC(=NC2CCCCC2)N1 | ? | -5% | 22µM* | 1% | -8%
COc1ccc(-c2[nH]c(-c3cccc(OC)c3)nc2SCC(=O)NC2CCCC2)cc1 | ? | 0% | ? | -5% | 13µM*![quencher]
Nc1[nH]n(-c2ccccc2)c(=O)c1N=Nc1ccccc1[N+](=O)[O-] | -2% | -5% | ? | 3% | ?
CCSC1=NC(=O)/C(=C2/C=Cc3ccccc3N2CC)S1 | 17% | 2% | 7.1µM* | -2% | ?
CCOC(=O)CSc1[nH]c2cc(OC)ccc2c1[N+](=O)[O-] | 0% | 14%[53 µM] | 0% | 0%[53 µM] | -1%
Oc1ccccc1N=Nc1ccccc1O | 12% | 2% | ? | -2% | -11%
CCc1cc(SC#N)cc(CC)c1NC(=O)CCl | 7.1µM* | -2% | 3.5µM* | 0% | -27%
Cc1ccccc1NS(=O)(=O)c1ccc2[nH]cc(C(=O)NCCc3ccccc3)c(=O)c2c1 | 11µM* | 1% | 8% | -1% | ?
CC(=O)c1cc(-c2ccccc2)[nH]c1N1CCOCC1 | ? | 0% | 32µM* | 3% | -28%
O=C1C(=C(c2ccccc2)c2ccccc2)Nc2ccccc21 | -11% | 9% | 16µM* | 3% | ?
COC(=O)C(NS(=O)(=O)c1ccc(C)cc1)c1ccccc1 (configuration not stated) | -6% | -5% | -4% | 2% | -4%
CCOc1ccc(C2NC(=O)C(C#N)=C(S)N2c2cccc(C)c2)cc1OC (configuration not stated) | ? | 0% | 32µM* | -1% | -25%
CC1CCCCN1CCCNC(=O)c1cc(Sc2cccc(Cl)c2)nc2ccccc12 (configuration not stated) | -2% | 2% | 1% | -3% | -11%
CCn1c2ccccc2c2nnc(N3CCN(c4ccc(F)cc4)CC3)nc21 | -2% | -8% | -8% | -23% | -8%
O=C(O)CCC(NC(=O)C1CCCN1C(=O)OCc1ccccc1)C(=O)O (configuration not stated) | -11% | -2% | -11% | 0% | -15%
O=C(c1ccc(Cl)c([N+](=O)[O-])c1)N(Cc1cccc(Cl)c1)C1CCS(=O)(=O)C1 (configuration not stated) | -4% | -13% | 2% | 112µM*[quencher] | -8%
N#CCCCN1C(=O)C(O)(CC(=O)c2ccc3c(c2)OCCO3)c2ccccc21 (configuration not stated) | -2% | -7% | ? | -1% | -7%
Cc1cc(C)c2c(n1)sc1c(=O)n(-c3ccccc3C(F)(F)F)nnc12 | -9% | -22%[53 µM] | 0% | -80%[53 µM] | -9%
CC(=O)/C(=N/Nc1ccccc1Cl)Sc1nnc(C(O)c2ccccc2)n1-c1ccccc1 (configuration not stated) | 0% | 6% | -15% | 0% | 1%
CC(C)(C)NC(=O)[C@H]1CN(Cc2cccnc2)CCN1C[C@@H](O)C[C@@H](Cc1ccccc1)C(=O)N[C@H]1c2ccccc2C[C@H]1O | 2% | 5% | -7% | -3% | -23%
